Molecules are shown by their SMILES. Several values for one entry are separate records, joined by “and”; a condition that tells them apart may be missing. Equal entries are not always repeated. Records with an inconclusive call do not appear. Some structures have more than one record in an assay (separate samples or runs), and their calls can disagree. Unmarked numbers belong to inactive results. Activity calls are given as the source filed them. Calls follow the shape of the dose curve; as a rule, active = well fitted inhibition curve with a large enough effect; inconclusive = small, poorly fitted or top-dose-only effect; inactive = flat fitted curve, though single readings scatter.

One experiment deals with CRL-7250. As to the kind of experiment: Cytotoxic Profiling of Annotated Libraries Using Quantitative High-Throughput Screening (AID 1296008). Also: potency is read from the fitted curve at half-maximal effect. As to max response: % is scaled to controls: 0 for no effect and ±100 for the full control effect. To be noted: Five cell lines viability, CellTiter-Glo ATP luminescence, 48-72 h; max response: hits give low values. The method in brief: (§1)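 Cytotoxicity was measured as CellTiter-Glo ATP luminescence, read after 10 min at room temperature. Compound treatment of the cells lasted 48 or 72 hr at 37 degrees Celsius in a qHTS format.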
(Cellular ATP, detected with luciferase, serves as a proxy for viable cell number.)

A further experiment relates to HEK293. The experiment is described as above. To be noted: Five cell lines viability, CellTiter-Glo ATP luminescence, 48-72 h; max response: hits give low values. In outline: as §1
Experiment [1] relates to HaCat. The description is as above. The following applies: Five cell lines viability, CellTiter-Glo ATP luminescence, 48-72 h; max response: hits give low values. In outline: as §1
Another experiment has as its system KB-3-1. Described as above. To be noted: Five cell lines viability, CellTiter-Glo ATP luminescence, 48-72 h; max response: hits give low values. The method in brief: as §1
Another experiment deals with NIH3T3. Described as above. To be noted: Five cell lines viability, CellTiter-Glo ATP luminescence, 48-72 h; max response: hits give low values. The method in brief: as §1
Experiment [2] concerns HACAT. As to the kind of experiment: qHTS assay to identify novel small-molecules to repurpose for Merkel cell carcinoma treatment (AID 1296009). The following applies: MCC and control cell lines, CellTiter-Glo viability, 72 h. In outline: (§2)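 Cell viability, measured as CellTiter-Glo luminescence, was normalized between DMSO and no-cell wells. The cells had been exposed to 8- or 11-point compound dilutions for 72 hr at 37 degree celsius.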
In general terms: In qHTS, concentration-response curves come from the screen itself.

A further experiment concerns HEK293T. Described as above. To be noted: MCC and control cell lines, CellTiter-Glo viability, 72 h; at 44.8 µM (top of the series) unless noted. In outline: as §2
A further experiment has as its system MCC-13. The experiment is described as above. The following applies: MCC and control cell lines, CellTiter-Glo viability, 72 h; series mostly up to 46 µM. The method in brief: as §2
The test system of another experiment is TAB165. Briefly: qHTS profiling for inhibitors of Plasmodium falciparum proliferation (AID 504749). Also: potency is read from the fitted curve at half-maximal effect. The following applies: P. falciparum in erythrocytes, SYBR Green DNA, 72 h; series mostly up to 28.7 µM. The method in brief: (§3)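 SYBR Green fluorescence of parasite DNA, read after lysis and overnight dark incubation, measured growth over 72 h in erythrocyte culture at 0.3% parasitemia and 2.5% hematocrit. Data normalised to DMSO and 0.29 uM artemisinin, with plate-drift correction.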

The subject of a further experiment is W2. The experiment is described as above. The following applies: P. falciparum in erythrocytes, SYBR Green DNA, 72 h; series mostly up to 28.7 µM. In outline:
as §3

Setting [3] is: at 44.8 µM (top of the series) unless noted.
Also: nearly all actives have a fitted effect of over 60% in size.

With `CNS(=O)(=O)CCc1ccc2[nH]cc(C3CCN(C)CC3)c2c1`, the max response in the experiment with CRL-7250 was -7.4% and 0.211%; with HEK293, -3.79% and -10.1%; in the experiment on HaCat [1] it was 0.93%; in the experiment on KB-3-1, -19.4% and 0.237%; with NIH3T3, 0.12%. Moreover, the molecule was classed as inactive in the experiment with CRL-7250, in the experiment on HEK293, with HaCat [1], in the experiment with KB-3-1, with NIH3T3 and in the experiment on HACAT [2] (setting [3]). For the same molecule, in the experiment with HEK293T, the call was inactive. Moreover, the Potency result with MCC-13 was “inactive”.

In the case of `CN1CCN(c2c(F)cc3c(=O)c(C(=O)O)cn4c3c2OCN4C)CC1`, the Potency result in the experiment on TAB165 and with MCC-13 was “inactive” each time. Moreover, the max response was -0.174% in the experiment on CRL-7250; -2.04% in the experiment on HEK293; -7.62% in the experiment with KB-3-1; 2.5% and 4.99% with NIH3T3. Also, the molecule was called inactive in the experiment on CRL-7250, with HEK293, in the experiment on HaCat [1], in the experiment on KB-3-1, with HACAT [2] (at 17.4 µM (top of the series)) and in the experiment on HACAT [2] (at 44.8 µM (top of the series)). The outcome in the experiment with HEK293T is “inactive [at 17.4 µM]”.

As to `NS(=O)(=O)c1cc2c(cc1Cl)NC(C(Cl)Cl)NS2(=O)=O` (stereo not given), the max response with CRL-7250 was -3.96%; with HEK293, -0.123%; in the experiment with HaCat [1] it was -16.1%; with KB-3-1, 9.97%; with NIH3T3, 3.32% and -1.25%. In addition, the molecule was called inactive in the experiment with CRL-7250, in the experiment on HEK293, in the experiment with HaCat [1], with KB-3-1, with HACAT [2] (setting [3]) and in the experiment with HEK293T. Moreover, the Potency result in the experiment on MCC-13 was “inactive”.

Regarding `CCCN[C@H]1CCc2nc(N)sc2C1`, the Potency result in the experiment with TAB165, with W2 and in the experiment with MCC-13 was “inactive” in each case. Further, the max response in the experiment with CRL-7250 was 0.673%; with HaCat [1], 3.55%; in the experiment on KB-3-1 it was 5.22% and 4.84%; in the experiment with NIH3T3, 4.11% and -1.47%. Further, the outcome in the experiment with CRL-7250, in the experiment with HEK293, with HaCat [1], in the experiment with HACAT [2] (setting [3]) and in the experiment on HEK293T was inactive.

Take `CC(C)OC(=O)OCOP(=O)(CO[C@H](C)Cn1cnc2c(N)ncnc21)OCOC(=O)OC(C)C`: the max response with CRL-7250 was -6.19%; in the experiment on HEK293, -4.37%; with NIH3T3 it was -4.05% and -25.8%. In addition, the molecule was classed as inactive in the experiment with CRL-7250, in the experiment with HEK293, in the experiment with HaCat [1], in the experiment on KB-3-1, in the experiment with HACAT [2] (setting [3]) and in the experiment on HEK293T. Further, in the experiment with MCC-13, the Potency result was “inactive”.

Consider `O=C(O)c1cccnc1`, for which the Potency in the experiment on CRL-7250 is 16.6 µM (active); in the experiment on HEK293 it was 2.64 µM (active). The max response with CRL-7250 was 0.94%; in the experiment on HEK293, -12.4%; with HaCat [1], -6.32%; in the experiment on KB-3-1, 23.8% and 4.59%; in the experiment on NIH3T3, -0.396% and 0.818%. The Potency entry with MCC-13 is “inactive”.

With `CC(=O)[C@H]1CC[C@H]2[C@@H]3CC=C4C[C@@H](O)CC[C@]4(C)[C@H]3CC[C@]12C`, the max response in the experiment with CRL-7250 was 3.91%; in the experiment with HEK293, -4.16% and 0.472%; in the experiment with HaCat [1] it was 2.2%; in the experiment on KB-3-1, -0.265% and 8.01%; with NIH3T3, 0.775%. In addition, the outcome with CRL-7250, in the experiment with HaCat [1], in the experiment with NIH3T3 and with HACAT [2] (setting [3]) was inactive. For the same molecule, in the experiment on MCC-13, the Potency result was “inactive”.

For the molecule `CC(C)Cn1cnc2c(N)nc3ccccc3c21`, the Potency entry in the experiment with TAB165, with W2 and in the experiment with MCC-13 was “inactive” each time. The max response in the experiment on CRL-7250 was -12.7%; in the experiment with HEK293, -0.0078%; with HaCat [1], -15.1% and -54.5%; in the experiment on KB-3-1, -6.03% and -18.1%; with NIH3T3, -4.24% and -9.09%. For the same molecule, the molecule was classed as inactive in the experiment on CRL-7250.

In the case of `CCOC(=O)[C@H](CCc1ccccc1)N[C@H]1CS[C@H](c2cccs2)CN(CC(=O)O)C1=O`, the max response with CRL-7250 was -9.28%; in the experiment on HEK293, 4.3%; in the experiment on HaCat [1] it was 4.5%; in the experiment with KB-3-1, 4.95%; with NIH3T3, 3.22% and 0.311%. Besides, the outcome in the experiment with CRL-7250, with HEK293, in the experiment on HaCat [1], in the experiment with HACAT [2] (setting [3]) and in the experiment on HEK293T was inactive. Also, the Potency result in the experiment with MCC-13 is “inactive”.

Take `CCCc1cc(C(N)=S)ccn1`: the Potency result with TAB165, with W2 and with MCC-13 was “inactive” in each case. Besides, the outcome with CRL-7250, with HaCat [1] and in the experiment with HACAT [2] (setting [3]) was inactive. The max response was -0.75% and -9.47% with HEK293; 0.608% in the experiment with HaCat [1]; -1.25% and 6.29% in the experiment with KB-3-1; -7.14% and -4.81% in the experiment with NIH3T3.

For the molecule `COc1ccccc1OCC(O)COC(N)=O` (stereo not given), the max response in the experiment with CRL-7250 is -1.17%; in the experiment with HaCat [1], -15.7%; in the experiment on KB-3-1, 5.86% and 1.39%; in the experiment on NIH3T3 it was 4.42% and 1.69%. The outcome in the experiment on CRL-7250, in the experiment with HaCat [1], with HACAT [2] (setting [3]) and with HEK293T was inactive. Also, the Potency result with MCC-13 is “inactive”.

With `Cc1oc(=O)oc1CN1CCN(c2cc3c(cc2F)c(=O)c(C(=O)O)c2n3C(C)S2)CC1` (stereo not given), the Potency was 5.01 µM (active) with TAB165 and 4.78 µM (active) in the experiment on W2. In addition, the max response is -3.57% and 1.83% in the experiment on CRL-7250; 0.387% and 0.715% in the experiment with HEK293; 23.6% in the experiment with KB-3-1; -0.29% with NIH3T3. For the same molecule, the result in the experiment with HaCat [1], in the experiment with KB-3-1, in the experiment on NIH3T3 and in the experiment on HACAT [2] (setting [3]) was inactive. In the experiment on MCC-13, the Potency result is “inactive”.

Consider `NC1(c2ccc(-c3nc4ccn5c(=O)[nH]nc5c4cc3-c3ccccc3)cc2)CCC1`, for which the results for the max response in the experiment on CRL-7250, in the experiment on HaCat [1] and in the experiment with NIH3T3 were -3.3%, -15.1% and -6.67%, respectively. The Potency in the experiment with HEK293 was 3.32 µM (active) and 2.37 µM (active) and 3.26 µM (active); with HaCat [1], 25.9 µM (active); in the experiment on KB-3-1 it was 16.4 µM (active). For the same molecule, the Potency entry with MCC-13 was “inactive”.

(Values after PubChem BioAssay (NCATS).)
